We go through five compounds from the supplement of paper PMC7411054.

Where a name gives a salt, the structure may show the parent alone.

Common to all, as to details: treatment time: 24 h
In assay [1] the test system is A549-ACTB-RAB5A. In words: phenotypically active (imaging signature differs from DMSO and reproducible) at any of 0.3-9 uM (binary (1 = active, 0 = inactive)); higher = active. A digest of the protocol: (§1)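 Phenotypic activity depended on meeting both a deviation and a reproducibility criterion. The fifteen gene-edited A549, HepG2 and WPMY1 reporter lines were treated at 0.3, 1, 3 or 9 µM for 24 h, four wells each, then imaged live with features normalised to solvent control wells. Deviation required ≥3 of 4 wells past the 95th percentile of control Euclidean distances, and reproducibility a median replicate Pearson correlation above the 95th percentile of non-replicates.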

Another assay concerns A549-CANX-COX4. Described as above. In a few lines: as §1
In assay [2] the test system is A549-GM130-SQSTM1. Described as above. In a few lines: as §1
Assay [3] has as its system A549-TP53BP1-CLTA. Described as above. In a few lines:
as §1

The next assay relates to A549-TUBA1B-RELA. The description is as above. In a few lines: as §1
A further assay concerns HepG2-ACTB-RAB5A. The assay is described as above. In a few lines:
as §1

The next assay has as its system HepG2-CANX-COX4. The assay is described as above. In a few lines: as §1
For assay [4], the system named is HepG2-GM130-SQSTM1. Described as above. In a few lines:
as §1

For the next assay, the system named is HepG2-TP53BP1-CLTA. The assay is described as above. In a few lines:
as §1

Assay [5] has as its system HepG2-TUBA1B-RELA. Described as above. In a few lines: as §1
The next assay deals with WPMY1-ACTB-RAB5A. The description is as above. In a few lines: as §1
For the next assay, the system named is WPMY1-CANX-COX4. Described as above. A digest of the protocol: as §1
The next assay relates to WPMY1-GM130-SQSTM1. The description is as above. In a few lines:
as §1

For a further assay, the system named is WPMY1-TP53BP1-CLTA. Described as above. A digest of the protocol:
as §1

The test system of the next assay is WPMY1-TUBA1B-RELA. The description is as above. A digest of the protocol:
as §1

Assay [6] relates to A549-ACTB-RAB5A. In words: lowest phenotypically active concentration; higher = less potent. A digest of the protocol:
as §1

For assay [7], the system named is A549-GM130-SQSTM1. The assay is described as above. In a few lines:
as §1

Assay [8] has as its system A549-TP53BP1-CLTA. Described as above. In a few lines:
as §1

The subject of assay [9] is HepG2-GM130-SQSTM1. The assay is described as above. A digest of the protocol:
as §1

For assay [10], the system named is HepG2-TUBA1B-RELA. Described as above. In a few lines: as §1

Turning to `COc1cc2c(cc1OC)[C@@]13CCN4CC5=CCO[C@H]6CC(=O)N2[C@H]1[C@H]6[C@H]5C[C@H]43` [Brucine], the phenotypically active with A549-ACTB-RAB5A [1], in the assay on A549-CANX-COX4, with A549-GM130-SQSTM1 [2], in the assay on A549-TP53BP1-CLTA [3], with A549-TUBA1B-RELA and with HepG2-ACTB-RAB5A was 0 (inactive) throughout. Moreover, the phenotypically active in the assay with HepG2-CANX-COX4, with HepG2-GM130-SQSTM1 [4], in the assay with HepG2-TP53BP1-CLTA, in the assay on HepG2-TUBA1B-RELA [5], in the assay on WPMY1-ACTB-RAB5A and with WPMY1-CANX-COX4 was 0 (inactive) throughout. Further, the phenotypically active in the assay with WPMY1-GM130-SQSTM1, with WPMY1-TP53BP1-CLTA and in the assay with WPMY1-TUBA1B-RELA was 0 (inactive) in each case.

`O=C1C[C@@H]2OCC=C3CN4CC[C@]56c7ccccc7N1[C@H]5[C@H]2[C@H]3C[C@H]46` [Strychnine]: the “lowest phenotypically active concentration” value with A549-ACTB-RAB5A [6] stood at 9 µM. The phenotypically active in the assay on A549-ACTB-RAB5A [1] was 1 (active); with A549-CANX-COX4, 0 (inactive); in the assay on A549-GM130-SQSTM1 [2], 0 (inactive); in the assay on A549-TP53BP1-CLTA [3], 0 (inactive); in the assay with A549-TUBA1B-RELA, 0 (inactive); in the assay with HepG2-ACTB-RAB5A it was 0 (inactive). For the same compound, the phenotypically active in the assay with HepG2-CANX-COX4, in the assay on HepG2-GM130-SQSTM1 [4], in the assay with HepG2-TP53BP1-CLTA, in the assay on HepG2-TUBA1B-RELA [5], with WPMY1-ACTB-RAB5A and in the assay with WPMY1-CANX-COX4 was 0 (inactive) throughout. The phenotypically active with WPMY1-GM130-SQSTM1, with WPMY1-TP53BP1-CLTA and in the assay on WPMY1-TUBA1B-RELA was 0 (inactive) each time.

With `CNC(=O)Oc1ccc2c(c1)[C@]1(C)CCN(C)[C@@H]1N2C` [Eserine sulfate, physostigmine sulfate], the phenotypically active with A549-ACTB-RAB5A [1], in the assay with A549-CANX-COX4, in the assay with A549-GM130-SQSTM1 [2], with A549-TP53BP1-CLTA [3], in the assay on A549-TUBA1B-RELA and with HepG2-ACTB-RAB5A was 0 (inactive) throughout. Also, the phenotypically active in the assay on HepG2-CANX-COX4, in the assay with HepG2-GM130-SQSTM1 [4], with HepG2-TP53BP1-CLTA, in the assay with HepG2-TUBA1B-RELA [5], with WPMY1-ACTB-RAB5A and in the assay with WPMY1-CANX-COX4 was 0 (inactive) in each case. Further, the phenotypically active in the assay on WPMY1-GM130-SQSTM1, in the assay on WPMY1-TP53BP1-CLTA and in the assay on WPMY1-TUBA1B-RELA was 0 (inactive) in each case.

With `Oc1ccc2c3c1O[C@H]1[C@@H](O)CC[C@@]4(O)[C@@H](C2)N(CC2CCC2)CC[C@]314` [nalbuphine], the phenotypically active with A549-ACTB-RAB5A [1], in the assay with A549-CANX-COX4, in the assay with A549-GM130-SQSTM1 [2], with A549-TP53BP1-CLTA [3], in the assay on A549-TUBA1B-RELA and with HepG2-ACTB-RAB5A was 0 (inactive) in each case. Further, the phenotypically active in the assay on HepG2-CANX-COX4, with HepG2-GM130-SQSTM1 [4], in the assay with HepG2-TP53BP1-CLTA, in the assay on HepG2-TUBA1B-RELA [5], in the assay with WPMY1-ACTB-RAB5A and in the assay on WPMY1-CANX-COX4 was 0 (inactive) throughout. Moreover, the phenotypically active in the assay with WPMY1-GM130-SQSTM1, with WPMY1-TP53BP1-CLTA and with WPMY1-TUBA1B-RELA was 0 (inactive) each time.

As to `C[C@@H]1O[C@@H](O[C@H]2C[C@@H](O)[C@]3(CO)[C@H]4[C@H](O)C[C@]5(C)[C@@H](C6=CC(=O)OC6)CC[C@]5(O)[C@@H]4CC[C@]3(O)C2)[C@H](O)[C@H](O)[C@H]1O` [Strophantine octahydrate], the “lowest phenotypically active concentration” value with A549-ACTB-RAB5A [6] was 1 µM; with A549-GM130-SQSTM1 [7] it was not above 0.3 µM; with A549-TP53BP1-CLTA [8], not above 0.3 µM; in the assay on HepG2-GM130-SQSTM1 [9], not above 0.3 µM; in the assay with HepG2-TUBA1B-RELA [10] it was not above 0.3 µM. The phenotypically active with A549-ACTB-RAB5A [1], with A549-CANX-COX4, with A549-GM130-SQSTM1 [2], in the assay with A549-TP53BP1-CLTA [3], in the assay with A549-TUBA1B-RELA and in the assay on HepG2-ACTB-RAB5A was 1 (active) each time. The phenotypically active in the assay with HepG2-CANX-COX4, with HepG2-GM130-SQSTM1 [4], with HepG2-TP53BP1-CLTA, with HepG2-TUBA1B-RELA [5], with WPMY1-ACTB-RAB5A and with WPMY1-CANX-COX4 was 1 (active) each time. The phenotypically active in the assay on WPMY1-GM130-SQSTM1, in the assay on WPMY1-TP53BP1-CLTA and in the assay with WPMY1-TUBA1B-RELA was 1 (active) each time.
